According to PubChem BioAssay AID1745849 (National Center for Advancing Translational Sciences (NCATS), 2022):
Screen size: about 2,100 compounds; about 320 (15%) were called active. Another 52% or so got no clear call; they are omitted. Some of the results follow. A number with no mark means an inactive call. The call rests on the fitted dose curve; in most records, active means well fitted cell-killing curve with a large enough effect; inconclusive means small, poorly fitted or top-dose-only effect, or effect the other way; inactive means flat fitted curve, though single readings scatter.
On the % scale 0 is the no-effect control and ±100 the full control effect; potency means the concentration at half of the fitted maximal effect.

Test: Viability Counterscreen for CMV-Luciferase Assay of Inhibitors of ATXN expression; further: nearly all actives have a fitted effect of over 55% in size
Conditions: HEK-293 CMV-luciferase cells viability, protease fluorescence, 24 h; activity change, negative = cytotoxicity: at the top concentration
How it was run: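 In the same wells, a multiplexed format measured viability and then the CMV-luciferase signal in HEK-293 cells following 24 hr compound exposure at several concentrations. The viability substrate was Gly-Phe-AFC at 25 uM final.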
With `COc1ccc(S(=O)(=O)N(C)C)cc1NC(=O)C1CCN(c2ncnc3sc(C)c(C)c23)CC1` the “activity change, negative = cytotoxicity” value was -27.6% [at 57.5 µM]. For `Cn1ncc2c(Nc3cccc(Cl)c3)nc(Nc3cccc(Cl)c3)nc21`, the “activity change, negative = cytotoxicity” value was -16.3% [at 57.5 µM]. In the case of `Cn1cccc1/C=N/N1CCN(Cc2ccccc2Cl)CC1`, the “activity change, negative = cytotoxicity” value is reported as -9.25% [at 57.5 µM]. With `CCN(CC(=O)Nc1cccc(OC)c1)CC(=O)Nc1ccc(Br)c(C)c1` the Potency was 17.8 µM (active). With `COc1ccc(O)c(/C=N/NC(=O)c2ccc(N3CCCC3=O)cc2)c1` the “activity change, negative = cytotoxicity” value was -7.9% [at 57.5 µM]. With `Cc1cc(C)c(S(=O)(=O)/N=C2\C=C(Nc3ccc(C(=O)O)cc3)C(=O)c3ccccc32)c(C)c1` the Potency was 2 µM (active). For `CC1CC(C)CN(CCCNC(=O)c2cc3c(s2)-c2ccccc2OC3)C1` (centres undefined), the “activity change, negative = cytotoxicity” value was -13.8%. For `S=C(NCc1ccc(Cl)cc1Cl)NC1CCCCC1`, the “activity change, negative = cytotoxicity” value was -26.8%. In the case of `CCSc1nc2ccccc2n1C(=O)/C=C\c1ccc(OC)c(OC)c1`, the Potency is reported as 4.47 µM (active). In the case of `C/C(=N\NC(=O)c1ccc(CN2CCc3ccccc3C2)cc1)c1ccccc1O`, the “activity change, negative = cytotoxicity” value is reported as -23.2%. For `COc1ccc(-c2c[n+]3c(n2-c2ccc(C)cc2)CCCCC3)cc1`, the Potency was 12.6 µM (active). With `CC(C)N(C(=O)COC(=O)c1ccccc1C(=O)c1ccc(Cl)c([N+](=O)[O-])c1)C(C)C` the “activity change, negative = cytotoxicity” value was -28.3%. With `Cc1cccc(N=C2NN=C(c3c(C)[nH]c4ccccc34)CS2)c1` the Potency was 25.1 µM (active). With `COc1ccccc1/C=C/C(=O)OCC(=O)Nc1ccc(Cl)cn1` the “activity change, negative = cytotoxicity” value was -27.1% [at 57.5 µM]. In the case of `COc1cccc(-c2sc3ccccc3c2-c2ccc(OCCN3CCCC3)cc2)c1`, the “activity change, negative = cytotoxicity” value is reported as -4.65%. For `COc1ccccc1-c1cc2nc(-c3ccccc3)cc(N3CCN(C(=O)c4ccoc4)CC3)n2n1`, the Potency was 10 µM (active). In the case of `CCc1nc2c(OCCOc3ccc(F)cc3)cccn2c1N(C)C(=O)c1ccco1`, the “activity change, negative = cytotoxicity” value is reported as 14.6% [at 57.5 µM]. With `CCOC(=O)c1c(NC(=O)COC(=O)CNC(=O)c2ccco2)sc(C)c1C` the “activity change, negative = cytotoxicity” value was 14.2%. In the case of `O=C(NN=Cc1ccc(O)cc1O)c1ccccc1NS(=O)(=O)c1cccs1`, the “activity change, negative = cytotoxicity” value is reported as -18.8%. In the case of `OC[C@@H]1CN(Cc2ccncc2)C[C@H](n2cnc3c(N4CCN(c5ccccc5)CC4)ncnc32)O1`, the “activity change, negative = cytotoxicity” value is reported as -2.73%. With `O=C(NNC(=O)C(c1ccccc1)c1ccccc1)c1ccccn1` the Potency was 10 µM (active). With `Cn1c(SCc2ccc(C(C)(C)C)cc2)nnc1C1COc2ccccc2O1` (centres undefined) the “activity change, negative = cytotoxicity” value was -14.2%. In the case of `O=C(NC(Nc1ncc(S(=O)(=O)c2ccc([N+](=O)[O-])cc2)s1)(C(F)(F)F)C(F)(F)F)c1ccc(Cl)cc1`, the Potency is reported as 10 µM (active). With `CN(c1ccccc1)c1ccc(/C=N/NC(=O)CC#N)cc1` the “activity change, negative = cytotoxicity” value was -8.07% [at 57.5 µM]. For `CN(C)C(=O)c1cccc(-c2cnc3c(NC=O)cc(-c4ccc(F)cc4)cn23)c1`, the “activity change, negative = cytotoxicity” value was -18.1%. For `COc1ccc(NC(=O)c2oc3ccc(S(=O)(=O)N4CCC5(CC4)OCCO5)cc3c2C)cc1`, the “activity change, negative = cytotoxicity” value was -13.9%. For `Clc1ccc(-c2cc(C3CCNCC3)[nH]n2)c(Cl)c1`, the “activity change, negative = cytotoxicity” value was 26.4% [at 57.5 µM]. With `CC(C)=CCc1c(O)cc2oc3c(CC=C(C)C)c(O)c(O)c(CC=C(C)C)c3c(=O)c2c1O` the “activity change, negative = cytotoxicity” value was -26.9%. With `CCCC(=O)NC(c1ccc(OC)cc1)c1c(O)ccc2ccccc12` (centres undefined) the Potency was 10 µM (active). For `Cc1sc(NC(=O)c2cc(-c3ccc(Cl)cc3)nc3ccccc23)c(C(N)=O)c1C`, the Potency was 8.91 µM (active). In the case of `N#Cc1ccc(-c2nc3cc(Cl)ccc3c(=O)n2O)cc1`, the “activity change, negative = cytotoxicity” value is reported as -23.8%. In the case of `Cc1ccc(NS(=O)(=O)c2cc3c4c(cccc4c2)C(=O)NC3=O)cc1C`, the “activity change, negative = cytotoxicity” value is reported as -14.4%. For `Cc1[nH]n2c(=O)cc(C(C)(C)C)nc2c1-c1ccccc1`, the Potency was 11.2 µM (active). For `O=C(CCCN1CCc2[nH]c3ccc(F)cc3c2C1)c1ccc(F)cc1`, the “activity change, negative = cytotoxicity” value was -27.3% [at 57.5 µM]. For `CN(C)CCCN(C(=O)CCc1ccccc1)c1nc2ccc(Br)cc2s1`, the Potency was 22.4 µM (active). With `Brc1cnc2nc(SCc3nc4ccccc4[nH]3)[nH]c2c1` the “activity change, negative = cytotoxicity” value was -1.49%. In the case of `COc1ccc(CC(N)c2csc(NC(=O)c3cc(C(C)(C)C)nn3Cc3ccccc3)n2)cc1` (centres undefined), the “activity change, negative = cytotoxicity” value is reported as -4.75%. In the case of `NS(=O)(=O)c1ccc(Sc2nc3ccccc3s2)c([N+](=O)[O-])c1`, the “activity change, negative = cytotoxicity” value is reported as -19.9%. For `CNc1ccc(Br)cc(C(=O)/C=C/c2ccc3c(c2)OCO3)c1=O`, the “activity change, negative = cytotoxicity” value was -14.4%. In the case of `O=C(c1ccc(S(=O)(=O)c2cccc(Cl)c2)c([N+](=O)[O-])c1)N1CCN(Cc2ccccc2)CC1`, the Potency is reported as 15.8 µM (active). With `OC(c1cc(-c2cccc(Cl)c2)nc2ccccc12)C1CCCCN1` (centres undefined) the Potency was 17.8 µM (active). In the case of `Cc1ccc(-c2ccc(/C=N/c3ncn[nH]3)o2)cc1Cl`, the “activity change, negative = cytotoxicity” value is reported as -27.7%. With `COc1ccc(-c2c[n+]3c4n2CCCCC4=C(c2ccc(Br)cc2)C3)cc1` the “activity change, negative = cytotoxicity” value was -20%. For `COc1ccc([C@@]2(C(C)C)ON(c3ccccc3C(F)(F)F)C2=O)cc1`, the “activity change, negative = cytotoxicity” value was -16.8%. In the case of `CC(=O)Nc1ccc(Nc2c3ccccc3nc3ccccc23)cc1`, the Potency is reported as 8.91 µM (active). With `CCc1ccc(CNC(=O)c2cc3c(C)nc4ccccc4c3o2)cc1` the “activity change, negative = cytotoxicity” value was 16.5% [at 57.5 µM]. For `COc1ccc(Nc2oc(COc3ccccc3OC)nc2C#N)cc1`, the “activity change, negative = cytotoxicity” value was -11.6%. For `O=C(CN1C(=O)c2ccccc2S1(=O)=O)c1ccc(Cl)cc1Cl`, the “activity change, negative = cytotoxicity” value was 6.64% [at 57.5 µM]. With `CC(O)CNCCNCc1c(OCc2ccccc2)ccc2ccccc12` (centres undefined) the “activity change, negative = cytotoxicity” value was -11.2% [at 57.5 µM].
